# From PubChem BioAssay AID488890 (Southern Research Specialized Biocontainment Screening …, 2010)
# The whole screen tested about 320,000 compounds, of which about 1,300 (0.41%) were called active. About 3% were inconclusive and are not listed. No rule for the calls is given here. A selection follows. Results with a measured potency or affinity are listed apart.
# Experiment: growth inhibition of non-replicating M. tuberculosis (AID 488890);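 also: plate controls were DMSO cells for no effect and high antibiotic wells for full effect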
# Details: Mycobacterium tuberculosis non-replicating, at 25 µM, stronger effect = higher value
row,SMILES,inhibition
1,N#CC(=NCc1cccnc1)C1=C(O)c2ccccc2C1=O,16.1%
2,COc1ccc(N=C(C)C2=C(O)c3ccccc3C2=O)cc1,21%
3,COC(=O)C1=C(C)N(CCCC(=O)O)C(=O)NC1c1ccc(OC)cc1 (configuration not stated),-3.65%
4,CCOc1ccc(N2CC(=O)N(c3ccc(OCC)cc3)CC2=O)cc1,2.08%
5,CCOc1ccc(N2C(=O)CNC2=S)cc1,27.5%
6,CN(C(=O)c1ccccc1C(=O)OCC(=O)NCc1cccs1)C1CCCCC1,-0.2%
7,O=C(c1ccc(Br)o1)N1CCN(c2ccc(F)cc2)CC1,66.9%
8,CN(C)C(=O)c1cccn1-c1ncc(C(F)(F)F)cc1Cl,-7.62%
9,O=c1c2ccccc2nc(-c2ccccc2)n1-c1ccccc1O,49.7%
10,COc1ccccc1-n1c(-c2ccccc2Br)nc2ccccc2c1=O,5.34%
11,O=C(CCC(=O)N1CCN(c2ccc(F)cc2)CC1)c1ccc(Cl)cc1,37.7%
12,Cc1c(Cl)cccc1NC(=O)C1CCCN(S(C)(=O)=O)C1 (configuration not stated),1.51%
13,Cc1ccc(S(=O)(=O)N2CCCCC2)cc1NC(=O)COC(=O)C1=COCCO1,-3.36%
14,CC(=O)c1c(O)cc(C(C)C)n(-c2ccccc2)c1=O,6.76%
15,C=CCNC(=O)N[C@@H](CCSC)C(=O)OC,-9.43%
16,O=C(COC(=O)c1n[nH]c2ccccc12)NCCc1ccc(Cl)cc1,18.4%

row,SMILES,inhibition
1,Cc1ccccc1NCc1nc2ccccc2n1C,34.2%
2,CCCn1c(CNC(=O)Cc2ccccc2)nc2ccccc21,-2.66%
3,CCCn1c(CNc2ccc(Br)cc2)nc2ccccc21,66.1%
4,Cn1c(CNc2ccc(O)cc2)nc2ccccc21,73.1%
5,COc1ccc(S(=O)(=O)N2CCC(C(=O)N3CCCCC3)CC2)cc1,-4.95%
6,O=C(CNC(=O)c1cccs1)NCC(=O)OCc1ccccc1Br,20.5%
7,Cc1ccc(S(=O)(=O)Nc2ccc(F)cc2)cc1C(=O)N1CCOCC1,-12.4%
8,COc1cc(OC)nc(-n2ncc(OC)c(Br)c2=O)n1,-12%
9,COC(=O)c1cnn(-c2nc(OC)cc(OC)n2)c1C,-11.5%
10,COc1cc(C(=O)ON=C2C3CC4CC(C3)CC2C4)cc(OC)c1OC,46.9%
11,COc1ccc(-c2nc(CSCC(=O)N3CCN(C(=O)c4ccco4)CC3)c(C)o2)cc1OC,-16.5%
12,CCOC(=O)C1(CCOc2ccccc2)CCN(C(=O)CCSC)CC1,10.9%
13,CN1CCN(C(=O)CCN2C(=O)/C(=C/c3ccccc3Cl)SC2=S)CC1,18.9%
14,COc1cccc(/C=C2\SC(=S)N(CCCC(=O)N3CCCCC3)C2=O)c1,79%
15,COc1cccc(/C=C2/SC(=S)N(CCC(=O)N3CCOCC3)C2=O)c1,46.5%
16,O=C(CCN1C(=O)/C(=C\c2ccccc2Cl)SC1=S)N1CCN(c2ccccc2)CC1,73.2%
